The results in this text go back to the supplement of paper PMC6555819.

For the first experiment, the system named is PXR:RXRa (NR concentration 270 nM, RXRa partner concentration 90 nM). Put plainly: PBM binding z-score (relative to random genomic background probes); higher = stronger binding; sequences stand for … in GC…GCGATTGACAGCGTAGAATGAAGG
In short, it runs like this: (§1)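 Scanned fluorescence from custom Agilent 4×180K protein-binding microarrays was regression-normalized. Binding z-scores use random background probes as reference. Ligand-free nuclear receptor dimers were incubated on the arrays for 1 h and detected with antibodies against each partner (one per run).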
Take GCTAGCAGGCCATTTGAGTCACTCAATGACGGGC: the PBM binding z-score is -0.369.

As for TAGCCTAGGTCATTCAGGGGCCAGTATAGAAAGC, the PBM binding z-score was found to be 2.57.

As to ATCTCTAGTTAAAGTTCAGTGAAAGATCGATAGA, the PBM binding z-score worked out at 2.29.

On to ATATGTAGGTTAGCTGGGTTCATTCAGACTAGGC, for which the PBM binding z-score turned out to be 6.34.

Take TCTATTAGTTCATTAGGGCAACCGAAACAGCGGA: the PBM binding z-score turned out to be 1.75.

Consider CCTGCTAGGTCATGGTCCGCTAATCTACAGTATG, for which the PBM binding z-score was found to be 1.29.

TGTAGCAGGCCAGAGGGTCACTCAAGAGGTACGG yielded a PBM binding z-score of 1.39.

CGAACTAGGTCAGAACAAGACAGTGAAGGATGAT: the PBM binding z-score stood at 0.244.

Consider ATCTCTAGGTAACAAGTTGAGTGAAAGAGAGGAC, for which the PBM binding z-score turned out to be 0.294.

Turning to AGTCAAAGCTCAGGACGAGGTAACGTAAAGCACG, the PBM binding z-score is -0.435.

In the case of ACTAGTTGGTCAGCTGAGGTCAGACACAATTCGG, the PBM binding z-score turned out to be 4.31.

For CCTTACGGGTCACGCGGTTATAGCACGACGAGCG, the PBM binding z-score is 3.53.

Take TCTTGTAGAGCAAGCAGGTTAAGAAAGCCTGAGT: the PBM binding z-score is -0.144.

ATACCAAGGGGATCGTGAGGTCGTTGATACTAAC showed a PBM binding z-score of 1.68.

AGTCAAAGTTCAGGTCGAGGTAACGTAAAGCACG displayed a PBM binding z-score of 3.53.

As for CCAGACAGGTGAGAAGGTAACCCAGCCTCGATTA, the PBM binding z-score was -0.0868.

Sequence CCTAGCAGGCCAATCTGGGTCACTCAAGGCTTGA returned a PBM binding z-score of 0.995.

The sequence TCATATAGGTACAGGTGAAAGTCGAACGATATGA gave a PBM binding z-score of 0.509.

CAAACTAGGTCAAGGACAAAGTCGGTTTGTGCCA: the PBM binding z-score stood at 1.6.

TCAAATAGGTAATACAGGTGAAAGTCGGCATCTA displayed a PBM binding z-score of 0.771.

As for GCTTGTAGATCGAGGTTAAGAAAGACTAAGCTAA, the PBM binding z-score was 0.519.

Regarding ACTATTAGTTCAGACGAGGGCAACCGATAGGTTG, the PBM binding z-score was found to be 3.92.

For the sequence AATATTAGTTGAGACGAGGGCAACCGATAGGTTG, the PBM binding z-score was 1.71.

GCATATAGGTAATACAAGGTGATAGTCCGATTGT registered a PBM binding z-score of 0.0575.

As to CCTACTGGTCCACGAAAGGTCATTGATTCAGTGA, the PBM binding z-score is 5.53.

In turn, GCGAGTGGGGCATCAGCAGGTTACCATAACTTAA showed a PBM binding z-score of 0.25.

With AGAATGAGGTTGTTAAGATCAGGGAATTGCGGTC, the PBM binding z-score was 0.362.

Consider TCCAGCAGGCCAGAGGGTCACTCAAGAGGTACGG, for which the PBM binding z-score amounted to 1.45.

GCTTGTAGATAAAGGTTAAGAAAGACTAAGCTAA: the PBM binding z-score was 0.774.

CAGCCTAGGTCTGGGCCAGTATAGGAGGAACGTT gave a PBM binding z-score of -0.944.

With CCTAGTTGGTCGAGGTCACACACGCTATAGGTAC, the PBM binding z-score came to 5.08.

Consider ACTCGGAGCACAAAGGTCAGAGCTACGCCAGTGA, for which the PBM binding z-score is 3.62.

On to TCATATAGGTAAAAGGTGAAAGTCGGTGTGGTAA, for which the PBM binding z-score was determined as 2.17.

Consider CCTCGGAGGCCAGAAGGTCAGAGCTGTCCGCTTT, for which the PBM binding z-score was determined as 1.32.

In the case of TATACAGGGTCAAAGGCCCGAGTACGAATGTCGA, the PBM binding z-score was found to be 3.57.

CGTCCAAGGTCAATGCTCGGTCAGTGAAAGCATT gave a PBM binding z-score of 3.93.

Regarding TCTATTACTTGAAGGGCAACCGACGAGTCCGTTT, the PBM binding z-score worked out at 1.01.

CCGAGTAGTTTATGGGGCATTCAGGCAACGGTGA displayed a PBM binding z-score of -0.181.

TCGAGTAGATTAGTCGGGGCATTCAGCCAACATA came in with a PBM binding z-score of -0.262.

Regarding CGTCCAAGATCAGCAGGTCAGTGAAAGCGACGTG, the PBM binding z-score was found to be 0.136.

The subject of another experiment is PXR homodimer (NR concentration 270 nM). Described as above. A digest of the protocol:
as §1
Consider GCTAGCAGGCCATTTGAGTCACTCAATGACGGGC, for which the PBM binding z-score was -0.961.

For TAGCCTAGGTCATTCAGGGGCCAGTATAGAAAGC, the PBM binding z-score is -0.0401.

Sequence ATCTCTAGTTAAAGTTCAGTGAAAGATCGATAGA yielded a PBM binding z-score of 2.21.

In the case of ATATGTAGGTTAGCTGGGTTCATTCAGACTAGGC, the PBM binding z-score is 7.23.

TCTATTAGTTCATTAGGGCAACCGAAACAGCGGA displayed a PBM binding z-score of 1.7.

CCTGCTAGGTCATGGTCCGCTAATCTACAGTATG: the PBM binding z-score is -0.433.

For TGTAGCAGGCCAGAGGGTCACTCAAGAGGTACGG, the PBM binding z-score is -0.159.

Turning to CGAACTAGGTCAGAACAAGACAGTGAAGGATGAT, the PBM binding z-score is 0.276.

The sequence ATCTCTAGGTAACAAGTTGAGTGAAAGAGAGGAC returned a PBM binding z-score of 0.569.

Sequence AGTCAAAGCTCAGGACGAGGTAACGTAAAGCACG came in with a PBM binding z-score of -0.405.

Consider ACTAGTTGGTCAGCTGAGGTCAGACACAATTCGG, for which the PBM binding z-score came out at 0.813.

Take CCTTACGGGTCACGCGGTTATAGCACGACGAGCG: the PBM binding z-score is -0.0866.

In the case of TCTTGTAGAGCAAGCAGGTTAAGAAAGCCTGAGT, the PBM binding z-score was -0.157.

As for ATACCAAGGGGATCGTGAGGTCGTTGATACTAAC, the PBM binding z-score stood at 0.87.

AGTCAAAGTTCAGGTCGAGGTAACGTAAAGCACG showed a PBM binding z-score of 2.14.

The sequence CCAGACAGGTGAGAAGGTAACCCAGCCTCGATTA had a PBM binding z-score of 0.187.

CCTAGCAGGCCAATCTGGGTCACTCAAGGCTTGA returned a PBM binding z-score of -0.679.

Consider TCATATAGGTACAGGTGAAAGTCGAACGATATGA, for which the PBM binding z-score was -0.0466.

For the sequence CAAACTAGGTCAAGGACAAAGTCGGTTTGTGCCA, the PBM binding z-score stood at 0.0226.

Turning to TCAAATAGGTAATACAGGTGAAAGTCGGCATCTA, the PBM binding z-score was 0.46.

Consider GCTTGTAGATCGAGGTTAAGAAAGACTAAGCTAA, for which the PBM binding z-score is -0.12.

Regarding ACTATTAGTTCAGACGAGGGCAACCGATAGGTTG, the PBM binding z-score was 2.04.

AATATTAGTTGAGACGAGGGCAACCGATAGGTTG showed a PBM binding z-score of 1.48.

As for GCATATAGGTAATACAAGGTGATAGTCCGATTGT, the PBM binding z-score was -0.157.

In turn, CCTACTGGTCCACGAAAGGTCATTGATTCAGTGA came in with a PBM binding z-score of 3.24.

On to GCGAGTGGGGCATCAGCAGGTTACCATAACTTAA, for which the PBM binding z-score is -0.251.

AGAATGAGGTTGTTAAGATCAGGGAATTGCGGTC: the PBM binding z-score is 0.179.

In the case of TCCAGCAGGCCAGAGGGTCACTCAAGAGGTACGG, the PBM binding z-score was -0.376.

On to GCTTGTAGATAAAGGTTAAGAAAGACTAAGCTAA, for which the PBM binding z-score is -0.193.

In the case of CAGCCTAGGTCTGGGCCAGTATAGGAGGAACGTT, the PBM binding z-score was -0.644.

As for CCTAGTTGGTCGAGGTCACACACGCTATAGGTAC, the PBM binding z-score was determined as 3.73.

As to ACTCGGAGCACAAAGGTCAGAGCTACGCCAGTGA, the PBM binding z-score stood at 0.191.

Turning to TCATATAGGTAAAAGGTGAAAGTCGGTGTGGTAA, the PBM binding z-score worked out at 0.508.

In turn, CCTCGGAGGCCAGAAGGTCAGAGCTGTCCGCTTT showed a PBM binding z-score of -0.625.

TATACAGGGTCAAAGGCCCGAGTACGAATGTCGA gave a PBM binding z-score of 0.0932.

For CGTCCAAGGTCAATGCTCGGTCAGTGAAAGCATT, the PBM binding z-score was determined as 0.774.

In the case of TCTATTACTTGAAGGGCAACCGACGAGTCCGTTT, the PBM binding z-score was 0.901.

With CCGAGTAGTTTATGGGGCATTCAGGCAACGGTGA, the PBM binding z-score is -0.00127.

Sequence TCGAGTAGATTAGTCGGGGCATTCAGCCAACATA gave a PBM binding z-score of -0.468.

CGTCCAAGATCAGCAGGTCAGTGAAAGCGACGTG had a PBM binding z-score of -0.221.
